Test results as given in publication PMC4336329 (PLoS ONE, 2015).
The whole screen tested about 310,000 compounds, of which about 2,200 (0.71%) showed an effect of 50% or more. Effects have a minus sign here. The sample as a whole holds a higher share of strong results than the screen did.

molecular target: human ether-à-go-go-related gene (hERG) potassium channel (human, UniProt Q12809); test: primary screen, population patch clamp on CHO cells stably expressing hERG; higher = less effect of the substance
Sequence (Q12809 whole entry, looked up): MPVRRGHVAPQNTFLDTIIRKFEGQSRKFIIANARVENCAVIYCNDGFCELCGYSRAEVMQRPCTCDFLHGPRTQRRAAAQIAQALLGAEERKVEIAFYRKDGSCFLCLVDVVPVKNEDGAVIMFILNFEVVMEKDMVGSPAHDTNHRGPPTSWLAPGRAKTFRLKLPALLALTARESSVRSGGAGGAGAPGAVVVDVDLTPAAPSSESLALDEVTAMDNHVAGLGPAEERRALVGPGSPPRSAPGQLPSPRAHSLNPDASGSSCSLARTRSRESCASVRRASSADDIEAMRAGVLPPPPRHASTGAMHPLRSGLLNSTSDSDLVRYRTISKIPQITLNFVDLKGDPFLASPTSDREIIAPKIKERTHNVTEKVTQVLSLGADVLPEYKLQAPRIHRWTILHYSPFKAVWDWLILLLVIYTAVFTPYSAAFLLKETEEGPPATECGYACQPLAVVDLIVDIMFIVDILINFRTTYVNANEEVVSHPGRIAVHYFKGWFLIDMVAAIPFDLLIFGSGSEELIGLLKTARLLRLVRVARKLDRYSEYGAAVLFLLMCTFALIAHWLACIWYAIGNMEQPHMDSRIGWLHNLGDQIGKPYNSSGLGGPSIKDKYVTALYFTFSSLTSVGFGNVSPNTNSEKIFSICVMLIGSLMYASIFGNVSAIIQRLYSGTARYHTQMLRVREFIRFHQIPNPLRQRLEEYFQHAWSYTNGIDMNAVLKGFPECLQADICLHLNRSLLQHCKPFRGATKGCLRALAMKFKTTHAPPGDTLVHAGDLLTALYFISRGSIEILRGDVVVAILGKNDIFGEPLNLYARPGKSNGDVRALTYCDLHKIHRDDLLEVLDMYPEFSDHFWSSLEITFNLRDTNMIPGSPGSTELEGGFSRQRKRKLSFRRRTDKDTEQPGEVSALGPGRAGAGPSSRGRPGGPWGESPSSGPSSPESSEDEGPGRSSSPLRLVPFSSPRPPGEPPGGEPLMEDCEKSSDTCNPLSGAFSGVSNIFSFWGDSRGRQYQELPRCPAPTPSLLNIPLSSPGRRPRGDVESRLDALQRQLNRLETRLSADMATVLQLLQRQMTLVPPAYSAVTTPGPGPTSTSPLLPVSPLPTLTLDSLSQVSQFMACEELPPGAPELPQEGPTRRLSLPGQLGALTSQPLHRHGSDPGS

| Structure (SMILES) | hERG current change (%, negative = inhibition) at 1uM |
| --- | --- |
| Fc1ccc(NC(=S)NC2CCN(Cc3ccccc3)CC2)cc1 | 6.75% |
| CCCCCCCC(=O)NNC(=O)c1c(O)c2ccccc2[nH]c1=O | 9.8% |
| COc1ccc(-n2c(-c3ccc(Br)cc3)c[n+]3c2SC(C)C3)cc1.[Br-] (stereo not shown) | -26% |
| Oc1[nH]c2ccccc2c1C1=NCCCCC1 | 3.28% |
| O=C(COC(=O)CCC(=O)c1ccccc1)NCCc1ccccc1 | 4.19% |
| O=C(O)C(=O)O.c1ccc(-c2ccc(OCCCNC3CCCC3)cc2)cc1 | -54.9% |
| O=C(N/C(=C/c1ccc(F)cc1)C(=O)N1CCCC1)c1ccccc1 | 25.3% |
| CN1CCN(C(=S)SCC(=O)Nc2ccc(Cl)cc2C(=O)c2ccccc2)CC1 | -5.6% |
| COc1ccc(NC(=S)N(CCCN2CCN(C)CC2)Cc2cccs2)cc1 | -14% |
| O=C(/C=C/c1cccc([N+](=O)[O-])c1)N1CCN(C(=O)c2ccco2)CC1 | -53.4% |
| CC(C)OC(=O)CSc1nc2c(cc1C#N)CCCCC2 | 10.2% |
| Brc1ccc2c(c1)OCCOCCOc1cc(Br)ccc1OCCOCCOCCO2 | -6.77% |
| COc1ccc(CCC(C)NCc2cccc(Br)c2)cc1 (stereo not shown) | -32.1% |
| Cc1ccc(NC(=O)Cc2ccc([N+](=O)[O-])cc2)c(Br)c1 | 5.32% |
| CC(C)Oc1cccc(C(=O)C2CCCN(C(=O)c3cncs3)C2)c1 (stereo not shown) | 4.28% |
| O=C(COC(=O)C1(c2ccc(F)cc2)CCCC1)Nc1ncc(C(F)(F)F)cc1Cl | 2.97% |

| Structure (SMILES) | hERG current change (%, negative = inhibition) at 1uM |
| --- | --- |
| CCSc1ccccc1C(=O)N1CCN(c2ccc([N+](=O)[O-])cc2)CC1 | -41% |
| CCCc1nnc(NC(=O)c2nc(S(=O)(=O)Cc3cccc(C)c3)ncc2Cl)s1 | 21% |
| Cc1ccc(-n2cccn2)c(CN2CCCC(C(=O)c3sccc3C)C2)c1 (stereo not shown) | -82.8% |
| COc1ccc(OCCNC(=O)/C=C/c2ccc([N+](=O)[O-])cc2)cc1 | -59.9% |
| Cc1ccc2c(Cl)c(C(=O)NC3CC3)sc2c1 | 9.87% |
| CCOc1ccc(C(=O)N2CCN(Cc3ccccc3)CC2)cc1 | -60.3% |
| Cc1occc1-c1nnc(SCC(=O)Nc2nccs2)n1Cc1ccco1 | 3.28% |
| C[C@@H](C(=O)NCc1c(F)cccc1Cl)N1C(=O)N2CCc3c([nH]c4ccccc34)[C@@]2(C)C1=O | 4.12% |
| Fc1cccc(CSc2ccc3nnc(-c4ccccn4)n3n2)c1 | -50.2% |
| COc1ccc(CNC(=O)C(C)Sc2nc3ccccc3c(=O)n2CC2CCCO2)cc1 (stereo not shown) | -17.5% |
| O=C(O)C=C(Br)Br | 7.58% |
| CCN1CCN(c2ccc(S(=O)(=O)N3CCCCC3)cc2NC(=O)c2ccccc2)CC1 | -15.6% |
| COc1ccccc1/C=C/CN1CCC(Oc2cc(C(=O)NC3CC3)ccc2OC)CC1 | -78.3% |
| Cc1ccc(NC(=O)CSc2nnc(-c3cccnc3)n2-c2ccc(C)cc2)cc1 | 2.22% |
| COc1ccc(/C=C(/NC(=O)c2ccccc2)C(=O)NCCCn2ccnc2)cc1OC | 15.3% |
